In PubChem BioAssay:

Tested on: Plasmodium falciparum Sir2 (PF13_0152, Sir2A)
Assay: pfSir2 binders on small-molecule microarrays, primary screen, biochemical, small-molecule microarray, 635 nm fluorescence (AID 1098);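 also: score merges spot fluorescence intensity with its signal-to-noise ratio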
Settings: small-molecule microarray binding, fluorescence 635 nm; higher = more signal

| Structure (SMILES) | composite z-score |
| --- | --- |
| C=C[C@@H](O)[C@H]1CC(c2ccccc2)=NO1 | 1.46 |
| COC(=O)[C@]1(Cc2ccccc2CN=[N+]=[N-])N=C(c2ccc(OCCCO)cc2)O[C@@H]1c1ccccc1CN=[N+]=[N-] | 1.14 |
| O=C1C2C=CC(C(O)c3cccc4ccccc34)N(Nc3ccccc3)C2C(=O)N1c1ccccc1 (stereo not drawn) | 1.54 |
| O=C(O)[C@@]1(Cc2ccccc2)COC(c2ccc(OCCCO)cc2)=N1 | 1.01 |
| O=C1c2ccccc2[C@](Cc2ccccc2I)(C(=O)NC2CC2)[C@H](c2ccc(CO)cc2)N1Cc1ccccc1Cl | 0.453 |
| O=C(NCc1ccccc1)[C@]1(Cc2ccccc2)N=C(c2ccc(OCCCO)cc2)O[C@@H]1c1ccccc1 | -0.0602 |
| COCCCNC(=O)[C@@H]1c2ccccc2C(=O)N(Cc2cc(F)cc(C(F)(F)F)c2)[C@H]1c1ccc(CO)cc1 | 1.69 |
| COC(=O)[C@@]1(Cc2ccc(OC)cc2)[C@H]2c3cc(C(=O)N4CCCC4)n(CCF)c3C[C@H]2CN1C(=O)c1ccccc1 | 1.05 |
| Cc1ccc(C(C)CC(O)C2C=CC3C(=O)N(Cc4ccccc4)C(=O)C3N2n2cnnc2)o1 (stereo not drawn) | 0.755 |
| CN1C(=O)C2C=CC(C(O)c3cccc4ccccc34)N(NC(=O)OC(C)(C)C)C2C1=O (stereo not drawn) | 1.37 |
| O=C1N(Cc2ccccc2)c2ccccc2[C@H]2OC(c3ccc(OCCCO)cc3)=N[C@@]12CCS(=O)(=O)c1ccccc1 | 0.703 |
| COC(=O)[C@@]1(Cc2ccccc2)[C@H]2c3cc(C(=O)N4CCCC4)n(Cc4ccccc4)c3C[C@H]2CN1C(=O)c1ccccc1 | 1.1 |
| CCOC(=O)C[C@H]1[C@H](OC(=O)c2ccccc2-c2ccccc2)[C@@H](NC(=O)c2ccccc2)c2cc(OCCCO)ccc2N1C(=O)Cc1ccc(OC)cc1 | 0.0521 |
